The source of these data is PubChem BioAssay (NCATS).

Where “and” joins values, the source holds several entries; their conditions need not be identical. Equal values may be shown once. Records with an inconclusive call do not appear. A structure can be active in one record and inactive in another. Unmarked numbers belong to inactive results. Calls of active or inactive are those of the source. Calls follow the shape of the dose curve; as a rule, active = well fitted inhibition curve with a large enough effect; inconclusive = small, poorly fitted or top-dose-only effect; inactive = flat fitted curve, though single readings scatter.

The subject of one assay is W2. As to the kind of experiment: qHTS profiling for inhibitors of Plasmodium falciparum proliferation (AID 504749). As to conditions: P. falciparum in erythrocytes, SYBR Green DNA, 72 h; series mostly up to 28.7 µM. The gist of the method:
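P. falciparum-infected erythrocytes (0.3% parasitemia, 2.5% hematocrit) incubated with compound 72 h at 37 C, 5% CO2. Parasite DNA detected by SYBR Green after lysis, overnight at room temperature; normalised to 0.29 uM artemisinin and DMSO.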
(Quantitative high-throughput screening tests each substance at several concentrations.)

The test system of the next assay is CRL-7250. Description: Cytotoxic Profiling of Annotated Libraries Using Quantitative High-Throughput Screening (AID 1296008). As to max response: % is scaled to controls: 0 for no effect and ±100 for the full control effect. The note with it: Five cell lines viability, CellTiter-Glo ATP luminescence, 48-72 h; max response: active compounds read low. The gist of the method:
(§1)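 Cells exposed to compounds for 48 or 72 hr at 37 degrees Celsius. Viability read as ATP-coupled luminescence with CellTiter-Glo after 10 min at room temperature.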

The subject of a further assay is HEK293. The assay is described as above. As to conditions: Five cell lines viability, CellTiter-Glo ATP luminescence, 48-72 h; max response: active compounds read low. Put shortly:
as §1
(In ATP-based viability assays light output follows the ATP content of the culture.)

For assay [1], the system named is HaCat. Described as above. The note with it: Five cell lines viability, CellTiter-Glo ATP luminescence, 48-72 h; max response: active compounds read low. Put shortly: as §1
The next assay deals with KB-3-1. The description is as above. The note with it: Five cell lines viability, CellTiter-Glo ATP luminescence, 48-72 h; max response: active compounds read low. The gist of the method:
as §1

The next assay has as its system NIH3T3. The description is as above. As to conditions: Five cell lines viability, CellTiter-Glo ATP luminescence, 48-72 h; max response: active compounds read low. The gist of the method: as §1
In the next assay the test system is HEK293T. As to the kind of experiment: qHTS assay to identify novel small-molecules to repurpose for Merkel cell carcinoma treatment (AID 1296009). The note with it: MCC and control cell lines, CellTiter-Glo viability, 72 h; at 44.8 µM (top of the series) unless noted. The gist of the method:
(§2)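 Cells were treated for 72 hr at 37 degree celsius with compounds in 8- or 11-point dose response. Viability was read by CellTiter-Glo luminescence, normalized to no-cell (cytotoxicity) and DMSO controls.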

Another assay concerns MCC-13. The assay is described as above. The note with it: MCC and control cell lines, CellTiter-Glo viability, 72 h; series mostly up to 46 µM. Put shortly:
as §2

For another assay, the system named is MCC-26. The description is as above. As to conditions: MCC and control cell lines, CellTiter-Glo viability, 72 h; series mostly up to 46 µM. The gist of the method: as §2
Assay [2] concerns HACAT. The description is as above. As to conditions: MCC and control cell lines, CellTiter-Glo viability, 72 h; at 44.8 µM (top of the series) unless noted. The gist of the method:
as §2
Also: nearly all actives have a fitted effect of over 60% in size.
Potency is read from the fitted curve at half-maximal effect.

On to `Nc1cc(C(Cl)=C(Cl)Cl)c(S(N)(=O)=O)cc1S(N)(=O)=O`, for which the Potency entry with W2, with MCC-13 and in the assay on MCC-26 was “inactive” in each case. The max response is -8.91% with CRL-7250; 2.98% and -14% in the assay with HaCat [1]; -2.94% and -17.4% in the assay on KB-3-1; 4.72% and -5.94% in the assay with NIH3T3. Also, the result in the assay with HEK293 and with HEK293T was inactive.

`Nc1ccn([C@@H]2O[C@H](CO)[C@@H](O)C2O)c(=O)n1` (some centres undefined): the outcome with CRL-7250, in the assay with HEK293, in the assay on HaCat [1], in the assay with NIH3T3, in the assay on HACAT [2] and in the assay on HEK293T was inactive. For the same compound, the Potency result in the assay with MCC-13 and with MCC-26 was “inactive” throughout.

For `Nc1cccc2c1CN(C1CCC(=O)NC1=O)C2=O` (centres undefined), the Potency entry with W2, in the assay with MCC-13 and in the assay with MCC-26 was “inactive” in each case. Besides, the max response in the assay with CRL-7250 is -16.9% and -19.4%; with HEK293 it was 2.44% and -8.05%; in the assay on HaCat [1] it was -19.3% and -22.9%; with KB-3-1, 2.15% and 5.39%; with NIH3T3, 1.1% and -1.07%.

With `CC[C@]1(O)C[C@H]2CN(CCc3c([nH]c4ccccc34)[C@@](C(=O)OC)(c3cc4c(cc3OC)N(C=O)[C@H]3[C@@](O)(C(=O)OC)[C@H](OC(C)=O)[C@]5(CC)C=CCN6CC[C@]43[C@@H]65)C2)C1`, the Potency was 0.338 µM (active) in the assay on W2; 29.6 nM (active) and 211 nM (active) in the assay on CRL-7250; 14.8 nM (active) and 150 nM (active) with HEK293; 1.7 nM (active) and 1.84 µM (active) with KB-3-1; 209 nM (active) and 376 nM (active) in the assay on MCC-13; 0.0469 µM (active) with MCC-26. The call in the assay on HaCat [1] and in the assay on HACAT [2] was inactive.

With `CC(C)C[C@H](NC(=O)[C@H](Cc1ccccc1)NC(=O)c1cnccn1)B(O)O`, the Potency was 59.6 nM (active) and 51.7 nM (active) in the assay on CRL-7250; 47.3 nM (active) and 41.1 nM (active) in the assay with HEK293; 188 nM (active) with HaCat [1]; 58 nM (active) and 105 nM (active) in the assay on KB-3-1; 53.1 nM (active) and 11.6 nM (active) in the assay on NIH3T3; 0.0376 µM (active) in the assay with MCC-26.

As to `O=P(O)(O)C(O)(Cn1ccnc1)P(=O)(O)O`, the Potency entry in the assay on W2, in the assay on MCC-13 and with MCC-26 was “inactive” throughout. Moreover, the compound was called inactive with CRL-7250 and with HaCat [1]. Further, the max response is -11% in the assay on HEK293; -1.09% and 1.16% in the assay with KB-3-1; -2.33% in the assay on NIH3T3. Moreover, the outcome in the assay with HACAT [2] was “inactive [at 17.4 µM]”.

On to `COc1cc2c(cc1OC)C1CC(=O)C(CC(C)C)CN1CC2` (centres undefined), for which the outcome in the assay with CRL-7250, with HEK293, in the assay with HaCat [1], in the assay with NIH3T3, in the assay on HACAT [2] and in the assay on HEK293T was inactive. Moreover, the Potency result in the assay with MCC-13 and in the assay on MCC-26 was “inactive” throughout.

Take `Cc1nc2n(c(=O)c1CCN1CCC(c3noc4cc(F)ccc34)CC1)CCCC2`: the max response in the assay on CRL-7250 was 0.174%; in the assay with HEK293, -10.6%; with HaCat [1] it was 2.05% and 3.62%; in the assay with KB-3-1, 0.624% and -4.98%; in the assay with NIH3T3, -4.59% and 2.76%. Moreover, the Potency entry in the assay on MCC-13 and with MCC-26 was “inactive” each time.

On to `COc1c(O)cc2c(c1O)[C@@H]1O[C@H](CO)[C@@H](O)[C@H](O)[C@H]1OC2=O`, for which the compound was called inactive in the assay with CRL-7250, with HEK293 and in the assay with HEK293T. The max response in the assay with HaCat [1] is -11.1% and -23.6%; in the assay with KB-3-1, 6.75% and -4.18% and 5.95%; in the assay on NIH3T3, -9.83% and 0.115%. In addition, the Potency result in the assay on MCC-13 and in the assay with MCC-26 was “inactive” each time.

As to `S=c1nc[nH]c2nc[nH]c12`, in the assay on CRL-7250, the max response is -19.8%. For the same compound, the Potency in the assay on HEK293 is 6.68 µM (active) and 13.2 µM (active); with HaCat [1], 14800 nM (active); with KB-3-1 it was 7.43 µM (active); in the assay on NIH3T3 it was 1.88 µM (active) and 4.69 µM (active); in the assay on MCC-13, 2.99 µM (active) and 11.8 µM (active). Besides, in the assay on MCC-26, the Potency entry is “inactive”.

On to `Cc1ccc(NC(=O)c2ccc(CN3CCN(C)CC3)cc2)cc1Nc1nccc(-c2cccnc2)n1`, for which the Potency is 6.01 µM (active) in the assay on W2; 18.7 µM (active) and 21.1 µM (active) and 11.6 µM (active) with HEK293. The max response is -2.19% in the assay with CRL-7250 and -15.2% with NIH3T3. Also, the result in the assay on HaCat [1], in the assay with NIH3T3 and with HACAT [2] was inactive. In addition, the Potency entry with MCC-13 and in the assay with MCC-26 was “inactive” in each case.

With `N=C(N)c1ccc2cc(OC(=O)c3ccc(N=C(N)N)cc3)ccc2c1`, in the assay on W2, the Potency is 6.75 µM (active). In addition, the max response with CRL-7250 is -0.158% and -1.28%; in the assay with HEK293 it was -23.8% and 0.182%; with HaCat [1], -5.52% and -24.6%; with KB-3-1, 12.9%; in the assay with NIH3T3, -7.31% and -12.8%. Moreover, the Potency entry in the assay on MCC-13 and in the assay on MCC-26 was “inactive” throughout.

Consider `Cc1cc(C2CCCCC2)n(O)c(=O)c1`, for which the Potency was 3.61 µM (active) in the assay with W2; 3.35 µM (active) and 2.96 µM (active) in the assay with CRL-7250; 5.9 µM (active) in the assay on HEK293; 23.7 µM (active) and 20.9 µM (active) with HaCat [1]; 3.76 µM (active) and 14.8 µM (active) in the assay on NIH3T3; 10.6 µM (active) in the assay with MCC-13. Besides, in the assay on MCC-26, the Potency is 15 µM (active). The max response in the assay with KB-3-1 was -16.3%.

On to `CCOC(=O)C1=C[C@@H](OC(CC)CC)[C@H](NC(C)=O)[C@@H](N)C1`, for which the max response was 0.667% in the assay with CRL-7250; -4.58% in the assay on HEK293; 1.74% with HaCat [1]; 14.9% and 5.96% with KB-3-1. For the same compound, in the assay on NIH3T3, the outcome was inactive. In addition, the Potency entry in the assay on MCC-13 and with MCC-26 was “inactive” each time.

For `CN(C)c1ccc2nc3ccc(=[N+](C)C)cc-3sc2c1`, the Potency is 0.0478 µM (active) with W2; 11.8 µM (active) and 23.7 µM (active) in the assay with CRL-7250; 1.66 µM (active) and 1.33 µM (active) in the assay with HEK293; 3.72 µM (active) and 10.6 µM (active) in the assay with HaCat [1]; 2.09 µM (active) and 6.51 µM (active) in the assay on KB-3-1; 5.26 µM (active) and 3.35 µM (active) with NIH3T3. Besides, the Potency with MCC-13 is 7.43 µM (active) and 2.66 µM (active); with MCC-26, 21.1 µM (active).

On to `Cc1nc(Nc2ncc(C(=O)Nc3c(C)cccc3Cl)s2)cc(N2CCN(CCO)CC2)n1`, for which the Potency in the assay with CRL-7250 is 83.3 nM (active) and 66.8 nM (active) and 259 nM (active); with HEK293, 23.7 µM (active); in the assay with HaCat [1], 944 nM (active); in the assay with NIH3T3, 59.6 nM (active) and 73.1 nM (active); in the assay on MCC-13, 0.168 µM (active). Also, the max response in the assay on NIH3T3 is -106%.

Take `Nc1nc(OCc2ccccc2)c2[nH]cnc2n1`: the max response in the assay on CRL-7250 was 0.448%. Moreover, the compound was classed as inactive in the assay with HEK293, in the assay with HaCat [1], in the assay on NIH3T3, with HACAT [2] and in the assay with HEK293T. Further, the Potency result with MCC-13 and in the assay with MCC-26 was “inactive” throughout.

Consider `Oc1ccc(-c2nc(-c3ccc(F)cc3)c(-c3ccncc3)[nH]2)cc1`, for which the max response was -11.9% in the assay with CRL-7250 and -6.19% in the assay on HaCat [1]. The Potency in the assay on HEK293 was 11.8 µM (active). Further, the result in the assay on KB-3-1 and in the assay with NIH3T3 was inactive. The Potency result in the assay with MCC-13 and in the assay with MCC-26 was “inactive” in each case.
